# Data from PubChem BioAssay.
# Values without a mark were called inactive. A call without a number means that no potency is given here. For part of these data: Potency and affinity values are given separately. Active and inactive are the calls of the source. Unless noted, how the calls were made is not given here.
# Assays:
# [1] = antimalarial activity against Dd2 strain (AID 2302;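 active means growth inhibition above 50% at the single 2 µM test dose, taken to imply half-maximal potency below 2 µM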); conditions: P. falciparum Dd2 in RBCs, LDH growth readout, 72 h; at 2 µM; stronger effect = higher value
# [2] = HepG2 cytotoxicity, primary screen, cytotoxicity control for P. falciparum antimalarial project, cell-based, ATP luminescence (AID 2303;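 active means inhibition above 50%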); conditions: HepG2 viability, 24-48 h, at 10 µM, stronger effect = higher value
# [3] = target: L-lactate dehydrogenase (Plasmodium falciparum (isolate CDC / Honduras)) (UniProt Q27743); experiment: PfLDH activity inhibition – cell lysate, 3D7 strain, counter-screen for P. falciparum growth inhibition project (AID 2304); conditions: P. falciparum 3D7 crude extract, LDH APAD/NBT absorbance; at 2 µM; stronger effect = higher value
# L-lactate dehydrogenase (Plasmodium falciparum (isolate CDC / Honduras)), sequence (Q27743 whole entry, looked up): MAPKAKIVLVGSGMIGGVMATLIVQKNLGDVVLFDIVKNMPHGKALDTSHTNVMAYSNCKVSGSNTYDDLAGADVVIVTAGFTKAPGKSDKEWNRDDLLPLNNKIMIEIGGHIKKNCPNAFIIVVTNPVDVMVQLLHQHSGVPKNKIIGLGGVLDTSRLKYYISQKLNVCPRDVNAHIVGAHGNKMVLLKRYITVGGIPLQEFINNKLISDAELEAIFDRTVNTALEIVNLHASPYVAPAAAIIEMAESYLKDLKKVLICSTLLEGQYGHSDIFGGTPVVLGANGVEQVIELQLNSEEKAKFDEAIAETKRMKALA
# [4] = inhibition of 3D7 malaria parasite growth – strain 3D7 (AID 2306); conditions: P. falciparum 3D7 erythrocytic growth, LDH absorbance, 72 h; at 2 µM; stronger effect = higher value
# [5] = target: Calcium-dependent protein kinase 1 (Plasmodium falciparum (isolate 3D7)) (UniProt P62344); experiment: PfCDPK1 kinase inhibitors, biochemical, TCAMS library (AID 1159585; cut-off not given, nearly all actives have IC50 up to about 0.98 µM;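 further: inhibitors leave more ATP so luminescence rises with inhibition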); conditions: recombinant PfCDPK1, Kinase-Glo ATP depletion luminescence
# Calcium-dependent protein kinase 1 (Plasmodium falciparum (isolate 3D7)), sequence (P62344 whole entry, looked up): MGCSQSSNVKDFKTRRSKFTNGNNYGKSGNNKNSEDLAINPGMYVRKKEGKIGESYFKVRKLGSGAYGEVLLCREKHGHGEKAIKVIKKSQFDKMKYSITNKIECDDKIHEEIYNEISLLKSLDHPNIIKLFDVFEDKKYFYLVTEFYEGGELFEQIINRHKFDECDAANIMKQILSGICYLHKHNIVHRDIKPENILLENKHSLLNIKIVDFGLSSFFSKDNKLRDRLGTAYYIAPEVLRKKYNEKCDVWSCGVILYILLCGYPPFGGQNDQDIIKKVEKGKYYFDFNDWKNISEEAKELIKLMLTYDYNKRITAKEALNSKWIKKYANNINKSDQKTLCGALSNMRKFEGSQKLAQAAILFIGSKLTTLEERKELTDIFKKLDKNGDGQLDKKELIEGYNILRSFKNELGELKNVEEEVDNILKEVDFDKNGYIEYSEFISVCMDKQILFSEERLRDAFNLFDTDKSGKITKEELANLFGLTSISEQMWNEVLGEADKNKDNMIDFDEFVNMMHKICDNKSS
# [6] = target: Plasmodium falciparum protein kinase 6 (PK6, PF3D7_1337100) (UniProt Q8IDW1); experiment: PfPK6 kinase inhibitors, biochemical, TCAMS library (AID 1159586); conditions: recombinant PfPK6, Kinase-Glo ATP depletion luminescence
# Plasmodium falciparum protein kinase 6 (PK6, PF3D7_1337100), sequence (Q8IDW1 1-305): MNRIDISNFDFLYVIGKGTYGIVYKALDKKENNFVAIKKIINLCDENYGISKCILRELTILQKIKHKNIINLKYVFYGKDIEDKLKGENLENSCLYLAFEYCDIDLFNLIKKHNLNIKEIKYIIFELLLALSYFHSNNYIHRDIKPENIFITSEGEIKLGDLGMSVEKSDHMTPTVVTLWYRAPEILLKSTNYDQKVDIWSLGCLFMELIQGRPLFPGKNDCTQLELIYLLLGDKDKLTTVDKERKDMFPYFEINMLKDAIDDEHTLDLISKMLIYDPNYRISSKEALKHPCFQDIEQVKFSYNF
# [7] = target: Protein kinase 7 (PK7), Plasmodium falciparum 3D7 (PF3D7_0213400) (UniProt Q7YTF7); experiment: inhibition of Plasmodium PK7 catalytic activity – biochemical, TCAMS antimalarial set, Kinase-Glo luminescence (AID 1159587); conditions: recombinant PfPK7, Kinase-Glo ATP depletion luminescence
# Protein kinase 7 (PK7), Plasmodium falciparum 3D7 (PF3D7_0213400), sequence (Q7YTF7 1-343): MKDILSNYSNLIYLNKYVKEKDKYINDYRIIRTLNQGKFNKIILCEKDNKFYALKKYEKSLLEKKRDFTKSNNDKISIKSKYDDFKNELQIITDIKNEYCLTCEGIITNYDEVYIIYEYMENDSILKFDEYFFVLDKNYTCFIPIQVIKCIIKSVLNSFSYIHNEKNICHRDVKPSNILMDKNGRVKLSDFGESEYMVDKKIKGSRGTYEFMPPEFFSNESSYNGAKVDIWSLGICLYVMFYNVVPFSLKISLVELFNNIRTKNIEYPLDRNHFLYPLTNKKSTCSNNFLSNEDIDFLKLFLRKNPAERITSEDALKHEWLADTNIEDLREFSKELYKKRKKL
# [8] = target: Calcium-dependent protein kinase 4 (Plasmodium falciparum (isolate 3D7)) (UniProt Q8IBS5); experiment: PfCDPK4 kinase inhibitors, biochemical, TCAMS library (AID 1159588; cut-off not given, nearly all actives have IC50 up to about 0.91 µM); conditions: recombinant PfCDPK4, Kinase-Glo ATP depletion luminescence
# Calcium-dependent protein kinase 4 (Plasmodium falciparum (isolate 3D7)), sequence (Q8IBS5 whole entry, looked up): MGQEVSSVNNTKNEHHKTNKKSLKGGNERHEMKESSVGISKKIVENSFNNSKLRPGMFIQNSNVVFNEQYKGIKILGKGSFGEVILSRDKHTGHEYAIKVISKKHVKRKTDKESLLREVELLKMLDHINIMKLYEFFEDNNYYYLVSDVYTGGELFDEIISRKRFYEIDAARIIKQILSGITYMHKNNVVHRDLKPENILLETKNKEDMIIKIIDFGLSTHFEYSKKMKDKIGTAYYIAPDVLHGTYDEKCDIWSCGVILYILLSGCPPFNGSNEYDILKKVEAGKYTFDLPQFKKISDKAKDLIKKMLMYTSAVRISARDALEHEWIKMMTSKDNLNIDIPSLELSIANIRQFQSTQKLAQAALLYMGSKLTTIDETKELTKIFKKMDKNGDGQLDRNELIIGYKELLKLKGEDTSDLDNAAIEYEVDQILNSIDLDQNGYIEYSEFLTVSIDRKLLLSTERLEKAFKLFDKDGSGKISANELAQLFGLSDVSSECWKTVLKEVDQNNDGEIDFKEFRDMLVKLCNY
SMILES,growth inhibition [1],inhibition [2],inhibition [3] [%],growth inhibition [4],outcome [5],outcome [6],outcome [7],outcome [8]
COc1ccc(CN2CCCN(Cc3cccc(NC(=O)c4cc5ccccc5s4)c3)CC2)cc1,32%,32%,5,94% (active),inactive,inactive,inactive,inactive
O=C(Nc1cc(=O)[nH]c2nc(-c3ccccc3)nn12)C1CCCCC1,89% (active),-9%,-4,86% (active),inactive,inactive,inactive,inactive
Nc1nonc1-c1nc2c(-c3cccc(Cl)c3)nccc2n1CCCNC(=O)Cc1ccc(Cl)cc1,92% (active),-4%,-2,94% (active),inactive,inactive,inactive,inactive
O=C(/C=C/c1ccc(Cl)c(Cl)c1)NCCCCCN1CCC(NC(=O)Nc2cc(Cl)nc(Cl)c2)CC1,2%,4%,-8,102% (active),inactive,inactive,inactive,inactive
Cc1ccc(CON2C(N)=NC(N)=NC2(C)C)c(Cl)c1 (tested in a mixture with another compound),96% (active),67% (active),0,91% (active),inactive,inactive,inactive,inactive
N#Cc1cccc(CN2CCCN(Cc3ccc(C(=O)Nc4ccc(Cl)cc4)cc3)CC2)c1,21%,48%,1,98% (active),inactive,inactive,inactive,inactive
FC(F)(F)c1ccc2c(NN=Cc3cccc(Cl)c3)ccnc2c1,59% (active),7%,-3,93% (active),inactive,inactive,inactive,inactive
CCN(CCCN1CCCCC1)c1cc(C)nc(Nc2cc(Cl)cc(Cl)c2)n1,99% (active),34%,-3,100% (active),inactive,inactive,inactive,inactive
O=C1CCCN1CCCNCc1cccc(-c2ccc(-c3nc4ccc(C(F)(F)F)cc4[nH]3)cc2)c1,96% (active),15%,-3,101% (active),inactive,inactive,inactive,inactive
c1cc(CNC2Cc3ccccc3C2)cc(-c2cnc(N3CCNCC3)nc2)c1,65% (active),43%,-9,93% (active),inactive,inactive,inactive,inactive
CC(C)c1ccc(OCC(O)CN(CCN2CCOCC2)C(=O)Nc2ccc(Br)cc2)cc1 (stereo not drawn),44%,6%,-2,98% (active),inactive,inactive,inactive,inactive
Cn1nccc1C(=O)NCCNCc1cccc(-c2ccc(-c3nc4ccccc4[nH]3)cc2)c1,98% (active),19%,4,100% (active),inactive,inactive,inactive,inactive
CNc1ccc(CNCc2ccc(-c3ccc(-c4nc5ccc(F)cc5[nH]4)cc3)cc2)cc1,95% (active),38%,-5,101% (active),inactive,inactive,inactive,inactive
O=C(Nc1cccc(-c2cccc(-c3nc4ccccc4[nH]3)c2)c1)Nc1ccc(Cl)c(Cl)c1,98% (active),78% (active),-3,101% (active),inactive,inactive,inactive,inactive
CN(C)Cc1cccc(CNC(=O)c2sccc2OCc2ccc(Cl)cc2)c1,88% (active),7%,-6,90% (active),inactive,inactive,inactive,inactive
CC(C)CCNC(=O)c1cnc2c(O)cccc2c1Nc1cccc(NC(=O)c2ccc(F)cc2)c1,43%,51% (active),-1,93% (active),inactive,inactive,inactive,inactive
CCCc1cc(C(=O)N[C@@H](Cc2ccccc2)[C@H](O)CNC(C)C)c(F)c(N2CCCC2=O)c1,22%,-2%,0,90% (active),inactive,inactive,inactive,inactive
Nc1nc2ncn(COC(COCc3ccccc3)COCc3ccccc3)c2c(=O)[nH]1 (tested in a mixture with another compound),57% (active),18%,-7,86% (active),inactive,inactive,inactive,inactive

SMILES,growth inhibition [1],inhibition [2],inhibition [3] [%],growth inhibition [4],outcome [5],outcome [6],outcome [7],outcome [8]
COc1ccc(-c2cc(Nc3nc(-c4cccc(Cl)c4)nc4ccccc34)ccn2)cc1,17%,3%,-2,100% (active),inactive,inactive,inactive,inactive
O=C(NC1CC1)c1ccc(N2CCN(Cc3ccc(Cl)cc3)CC2)nc1,81% (active),16%,3,84% (active),inactive,inactive,inactive,inactive
CCCc1ccccc1Nc1nc(C)cc(N(CC)CCCN2CCCCC2)n1,49%,27%,-3,98% (active),inactive,inactive,inactive,inactive
CC(C)NC[C@@H](O)[C@H](Cc1ccccc1)NC(=O)c1cc2c3c(c1)c(C(C)C)cn3CCS(=O)(=O)N2C,99% (active),5%,-3,98% (active),inactive,inactive,inactive,inactive
O=C(Nc1cccc(-c2cccc(-c3nc4ccc(C(F)(F)F)cc4[nH]3)c2)c1)c1ccc(=O)[nH]n1,26%,63% (active),0,103% (active),inactive,inactive,inactive,inactive
CC(C)CCn1c(Sc2ccc(C#N)c([N+](=O)[O-])c2)nnc1-c1ccc(N(C)C)cc1,96% (active),11%,3,97% (active),inactive,inactive,inactive,inactive
COc1cc(F)c2ncc(F)c([C@@H](O)CN3CCC(NCc4cc5c(cn4)OCCO5)CC3)c2c1,88% (active),1%,-1,101% (active),inactive,inactive,inactive,inactive
CN(C)CCN1CCN(CCCN2c3ccccc3Sc3ccc(C(F)(F)F)cc32)CC1,61% (active),98% (active),-2,99% (active),inactive,inactive,inactive,inactive
O=C(NCCc1ccccc1)N(Cc1cccc(-c2ccc(CNC3CCCC3)cc2)c1)C1CCN(Cc2ccccc2)CC1,84% (active),36%,0,98% (active),inactive,inactive,inactive,inactive
CC1(C)CN(CCC2CCC(NC(=O)/C=C/c3ccc(F)cc3F)CC2)Cc2ccc(C#N)cc21 (stereo not drawn),77% (active),39%,-6,88% (active),inactive,inactive,inactive,inactive
O=C(/C=C/c1ccc(Cl)c(Cl)c1)NCCCCCN1CCCN(C(=O)Nc2ccc(Cl)cc2)CC1,-5%,21%,-5,100% (active),inactive,inactive,inactive,inactive
CCn1c(SCc2ccccc2)nc2c1c(=O)[nH]c(=O)n2C,30%,1%,-1,96% (active),inactive,inactive,inactive,inactive
COc1ccc2c(NN=Cc3ccccc3)ccnc2c1,98% (active),18%,-5,101% (active),inactive,inactive,inactive,inactive
Cc1cc(OCC2CCN(c3ncc(C(=O)NC4CC4)cc3Cl)CC2)ccc1F,96% (active),16%,5,96% (active),inactive,inactive,inactive,inactive
O=C(Nc1cc(C(F)(F)F)cc(C(F)(F)F)c1)Nc1cc(C(F)(F)F)cc(C(F)(F)F)c1,101% (active),5%,-7,97% (active),inactive,inactive,inactive,inactive
CCN(CC)CCCCOc1ccc2c(c1)C(=O)c1cc(OCCCCN(CC)CC)ccc1-2,44%,24%,-6,102% (active),inactive,inactive,inactive,inactive
O=C(Nc1ccc(Br)c(Cl)c1)c1cc([N+](=O)[O-])cc2cn[nH]c12,63% (active),49%,-1,99% (active),inactive,inactive,inactive,inactive
c1ccc(CNCc2ccc(-c3cccc(-c4nc5ccccc5[nH]4)c3)cc2)cc1,78% (active),55% (active),-2,101% (active),inactive,inactive,inactive,inactive
